Here are results for 38 compounds from PubChem BioAssay AID720533 (National Center for Advancing Translational Sciences (NCATS), 2013).

Values joined by “and” are separate entries in the source; they are usually repeats but may differ in a detail not shown here. Equal entries are not always repeated. In all, about 18,000 compounds went through this assay and about 750 (4.2%) were called active. Another 13% or so got no clear call; they are omitted. Calls come from the whole dose curve; tested in HEK293 cells. This excerpt belongs to a sample that is enriched for actives. Where a structure was tested more than once in an assay, its records may differ in their call.
% is set by controls: 0 for no effect and ±100 for the full control effect; potency is the fitted concentration of half-maximal effect.

This assay is described as follows: qHTS for Inhibitors of binding or entry into cells for Lassa Virus. As to conditions: Lassa virus pseudotyped entry inhibition, cell-based qHTS; series mostly up to 49.2 µM; activity change, negative = inhibition: at the top concentration.
For `COC(=O)C12C[C@@H](C)C3C(C)C(c4ccccc4C31)N2C(=O)C(F)(F)F` (stereo partly drawn), the activity change, negative = inhibition was 4.36% [at 8.59 µM] (inactive). Turning to `CN1CC(O)c2cc(N=NC(N)=O)c(O)cc21` (stereo not drawn), the “activity change, negative = inhibition” value was -5.48% (inactive). Turning to `COCCN1C(=S)NC(c2cccc(F)c2)C(C(=O)OC)=C1C` (stereo not drawn), the activity change, negative = inhibition is 11% [at 8.59 µM] (inactive). Regarding `C[C@@H]1CC[C@H]2C(=O)N(Cc3ccc(Cl)cc3)C[C@@H](O)CN2[C@@H]1c1cccc(Br)c1`, the activity change, negative = inhibition was 6.98% [at 8.59 µM] (inactive). For the compound `C[C@H]1Cc2c(COc3ccccc3)nc3c(c2CO1)CN(C(=O)Nc1cccc(C#N)c1)CC3`, the activity change, negative = inhibition was -15.7% [at 8.59 µM] (inactive) and -11.7% [at 8.59 µM] (inactive). Consider `CCCCC[C@H](O)/C=C/[C@@H]1[C@@H](CC(=O)CCC(=O)O)[C@@H](O)C[C@H]1O`, for which the “activity change, negative = inhibition” value was -8.8% (inactive). On to `CN1CCCC1CCO[C@@](C)(c1ccccc1)c1ccc(Cl)cc1` (stereo partly drawn), for which the Potency was 12.6 µM (active). For the compound `CC[C@]1(O)C[C@@H]2CN(CCc3c([nH]c4ccccc34)[C@@](C(=O)OC)(c3cc4c(cc3OC)N(C)[C@H]3[C@@](O)(C(=O)OC)[C@H](OC(C)=O)[C@]5(CC)C=CCN6CC[C@]43[C@@H]65)C2)C1`, the Potency entry was “inactive and 22.4 µM (active)”. As to `CC(C)(O)CCC(O)[C@@](C)(O)C1CC[C@]2(O)C3=CC(=O)C4CC(O)C(O)C[C@]4(C)C3CC[C@]12C` (stereo partly drawn), the “activity change, negative = inhibition” value is -0.611% (inactive). For the compound `COC1=C[C@H](C(=O)NCc2ccccc2)[C@@]2(C)Cc3ccccc3[C@@H]2CC1=O`, the activity change, negative = inhibition is -4.25% [at 8.59 µM] (inactive).

Turning to `Nc1nc(-c2ccc3c(c2)C(=Cc2cc(Br)c(O)c(Br)c2)C(=O)N3)cs1`, the “activity change, negative = inhibition” value was 9.64% (inactive). As for `Nc1nc2[nH]c(=O)c(=O)[nH]c2c(=O)[nH]1`, the “activity change, negative = inhibition” value was 5.82% (inactive). `C#C[C@]1(OC(=O)CCCCCC)CC[C@H]2[C@@H]3CCC4=CC(=O)CC[C@@H]4[C@H]3CC[C@@]21C`: the Potency was 31.6 µM (active).

Take `COC(C)C(C(=O)OCC1=CCN2CC[C@H](O)[C@@H]12)C(C)C` (stereo partly drawn): the “activity change, negative = inhibition” value was -11.7% (inactive).

As for `CC(=O)Oc1c2c(c3c(c1CC=C(C)C)O[C@@]14C(=CC5CC1C(C)(C)OC4(C/C=C(\C)C(=O)O)C5=O)C3=O)OC(C)(CCC=C(C)C)C=C2` (stereo partly drawn), the Potency was 6.31 µM (active). As to `O=S(O)CNc1ccc(S(=O)(=O)c2ccc(NCS(=O)O)cc2)cc1`, the “activity change, negative = inhibition” value was 1.37% (inactive). Take `O=C1C2=C(C(=O)c3ccccc31)[C@H]1O[C@](CCCCN3C(=O)c4ccccc4C3=O)(Cc3c1ccc1ccccc31)O2`: the activity change, negative = inhibition is 10.1% [at 8.59 µM] (inactive). As for `Fc1cccc(/C=N\N=C/c2cccc(F)c2)c1`, the “activity change, negative = inhibition” value is 2.67% (inactive). Take `CCOC(=O)C1=C(C(=O)OCC)C(C(=O)OCC)N(S(=O)(=O)C(F)(F)F)c2ccccc21` (stereo not drawn): the “activity change, negative = inhibition” value was -6.28% (inactive). As for `CC[C@@H]1Cc2cc(O)ccc2C2=C1c1ccc(O)cc1C[C@H]2CC`, the Potency is 20 µM (active). On to `Cc1ccc(-c2ccnc(-n3ncc(C(=O)N(C)Cc4cccc5ncccc45)c3C3CC3)n2)o1`, for which the “activity change, negative = inhibition” value is -21.1% (inactive).

With `CC[C@H](C)[C@H](NC(=O)[C@@H](N)CCC(=O)O)C(=O)N[C@@H](CC(C)C)C(=O)N[C@@H](CC(=O)O)C(=O)N[C@H](C(=O)N1CCC[C@H]1C(=O)N[C@@H](CO)C(=O)N[C@H](C(=O)O)[C@@H](C)O)C(C)C`, the “activity change, negative = inhibition” value was -17.7% (inactive). Still for that read-out and setting: the value for `CCCCCCCCCCCC(=O)O[C@H](CC(=O)O)C[N+](C)(C)C` was -5.17% (inactive); that for `COc1ccc(CNS(=O)(=O)c2cc(Br)ccc2Br)cc1` was 15.9% (inactive). The same measure, in the same setting: the value for `CN1CCCCCC1C(=O)NCCN1Cc2ccccc2OC(c2ccsc2)C1` (stereo not drawn) was 4.6% (inactive); that for `COc1ccc(-c2c(C)cc3oc(=O)cc(-c4ccccc4)c3c2C)cc1F` was 8.65% (inactive); that for `Cc1ccc(-c2ncc(Cl)cc2-c2ccc(S(C)(=O)=O)cc2)cn1` was -8.61% (inactive).

As for `CC(=O)OCC(=O)[C@@]1(O)CCC2C3CCC4=CC(=O)CC[C@@]4(C)[C@]3(F)C(O)C[C@]21C` (stereo partly drawn), the “activity change, negative = inhibition” value was 2.6% (inactive).

Regarding `COC1CC(OC2CC[C@@]3(C=O)C4CC[C@]5(C)C(C6=CC(=O)OC6)CC[C@@]5(O)C4CC[C@]3(O)C2)OC(C)C1O` (stereo partly drawn), the Potency is 0.282 µM (active). With `CC1C(=O)N(Cc2cn(Cc3ccco3)nn2)CCS(=O)(=O)N1Cc1ccc(-c2cccc(CO)c2)cc1` (stereo not drawn), the “activity change, negative = inhibition” value is -19.8% (inactive). Regarding `CN[C@@H]1[C@@H](O)[C@@H](O[C@@H]2[C@H](O)[C@H](O[C@H]3OC(CN)=CC[C@H]3N)[C@@H](N)C[C@H]2N)OCC1(C)O` (stereo partly drawn), the “activity change, negative = inhibition” value was -1.11% (inactive). `C/C(Nc1ccc2oc(=O)ccc2c1)=C1/C(=O)CC2[C@@H]1C2(C)C` (stereo partly drawn): the “activity change, negative = inhibition” value is -4.73% (inactive). For `C[C@@H]1O[C@@H](OC[C@H]2O[C@@H](Oc3cc(O)c4c(c3)O[C@H](c3ccc(O)c(O)c3)CC4=O)[C@H](O)[C@@H](O)[C@@H]2O)[C@H](O)[C@H](O)[C@H]1O`, the “activity change, negative = inhibition” value is -8.36% (inactive). In the case of `CC(C)c1cnc(NC(=O)Cc2ccccc2)s1`, the “activity change, negative = inhibition” value was 19.7% (inactive). For `Brc1ccc(C2=NCCC(c3ccccc3)O2)cc1` (stereo not drawn), the “activity change, negative = inhibition” value was -12.7% (inactive).

On to `CC(C)c1ccc2c(c1)c(SC(C)(C)C)c(CC(C)(C)C(=O)O)n2Cc1ccc(Cl)cc1`, for which the Potency was 25.1 µM (active). On to `CCCC1C(=O)N2C(N(C)C)=Nc3ccc(C)cc3N2C1=O` (stereo not drawn), for which the activity change, negative = inhibition result was “inactive”.

As to `Nc1nccc(-c2c(-c3ccc(F)cc3)ncn2CCCN2CCOCC2)n1`, the “activity change, negative = inhibition” value is 97% (inactive).
